The values that follow come from PubChem BioAssay.

SMILES strings stand for the structures. Calls of active or inactive are those of the source.

The nature of the test: change in splice reporter luminescence, either direction, cell-based, HEK293, spliceosome inhibition project, primary screen (AID 1101).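 Further: HEK293 cells carrying a splicing-competent luciferase reporter gene; test concentration not given here.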 Conditions: HEK293 splicing luciferase reporter, 24 h, higher = more signal, called active from +8 up or from −8 down.
In the case of `CC(C)(C)N1CC=CC23O[C@@H]4/C=C\CCCOC(=O)C4[C@H]2C(=O)N(CCCO)[C@@H]3C1=O` (stereo not given in full), the z-score was 0.539 (inactive). With `Cc1ccc(S[C@]2(C(=O)NCCCN(C)C)CC(=O)N(C3Cc4ccccc4C3)[C@@H]2c2ccc(CO)cc2I)cc1` the figure was -1.53 (inactive). `CCOc1cc(C(O)C2C=CC3C(=O)N(c4ccccc4)C(=O)C3N2Nc2ccccc2F)ccc1O` (stereo not given): the z-score is 0.101 (inactive). With `Cc1ccc(F)cc1S(=O)(=O)N[C@H]1CCN(Cc2ccc(OC(C)C)cc2)C1` the figure was -0.24 (inactive).

On to `COC(=O)C(CC#Cc1ccc2c(c1)[C@]1(C(=O)N2)[C@H](c2ccc(OCCO)cc2)N2[C@H](c3ccccc3)[C@H](c3ccccc3)OC(=O)[C@H]2[C@@H]1C(=O)N1CCCCCCC1)C(=O)OC`, for which the z-score was 0.191 (inactive). The figure for `[N-]=[N+]=Nc1ccccc1C[C@]1(C(=O)N2CCOCC2)N=C(c2ccc(OCCCO)cc2)O[C@H]1c1ccccc1N=[N+]=[N-]` is -0.591 (inactive); for `O=C(NC1CC1)[C@@H]1c2ccccc2C(=O)N(Cc2ccc(OC(F)(F)F)cc2)[C@H]1c1ccc(CO)cc1` it is -0.599 (inactive); for `CN(C)CCCC[C@@H]1NC(=O)[C@H]2C[C@@H](C(=O)O)[C@@H](c3ccc(O)cc3)N2C1=O` it is -1.28 (inactive).

With `CO[C@H]1O[C@H](CO)[C@@H](OC(=O)Nc2ccccc2)[C@H](OC(=O)Nc2ccccc2)[C@H]1OC(=O)Nc1ccccc1`, the z-score is -0.405 (inactive). `[N-]=[N+]=NCc1ccccc1[C@@H]1OC(c2ccc(OCCCO)cc2)=N[C@]1(Cc1ccccc1N=[N+]=[N-])C(=O)O`: the z-score was -1.48 (inactive). With `CC(C)=CCCC(C)=CC(O)C1C=CC2C(=O)NC(=O)C2N1Nc1ccc(Cl)cc1Cl` (stereo not given) the figure was 1.22 (inactive).

On to `CC(C)C(=C=CC[C@H](O)c1ccccc1OCCO)C[C@H](O)c1cc(Cl)cc(Cl)c1O`, for which the z-score is -0.605 (inactive).

For the molecule `COc1ccc(C(=O)Nc2ccc3c(c2)[C@@]2(O[C@H](CCO)[C@@H]([Si](C)(C)c4ccc(OC)cc4)[C@@H]2C)C(=O)N3Cc2ccccc2)cc1`, the z-score is -4.86 (inactive). With `CC(C)(C)OC(=O)CC[C@@]1(C(=O)NCCN2CCOCC2)N=C(c2ccc(OCCCO)cc2)O[C@@H]1c1ccccc1CN=[N+]=[N-]` the figure was -0.268 (inactive). With `CC(C)C(CO)N1C(=O)[C@@H]2C3C(=O)OCCC/C=C\[C@H]3OC23C=CCN(Cc2ccccc2)C(=O)[C@@H]13` (stereo not given in full) the figure was -0.0848 (inactive); with `COC(=O)C(CC#Cc1ccc2c(c1)[C@]1(C(=O)N2)[C@H](C(=O)N2CCc3cc(OC)c(OC)cc3C2)[C@H]2C(=O)O[C@H](c3ccccc3)[C@H](c3ccccc3)N2[C@@H]1c1ccccc1OCCO)C(=O)OC`, 0.234 (inactive); with `CC(C)=CCCC=C(C)C(O)C1C=CC2C(=O)N(c3ccccc3)C(=O)C2N1Nc1ccc(C#N)cc1` (stereo not given), -0.403 (inactive). The figure for `C=CCC(OC(C)=O)[C@@H]1[C@@H](N(Cc2cccc3ccccc23)C(=O)Cc2ccc(OC)cc2)c2cc(OCCCO)ccc2N1C(=O)Cc1ccc2ccccc2c1` (stereo not given in full) is -0.738 (inactive).

Turning to `CN1C(=O)C2C=CC(C(O)c3ccc(-c4ccccc4)s3)N(NC(=O)OC(C)(C)C)C2C1=O` (stereo not given), the z-score was 2.11 (inactive). With `COC(=O)[C@@]1(Cc2ccccc2)N=C(c2ccc(OCCCO)cc2)O[C@H]1c1ccccc1CN=[N+]=[N-]` the figure was 12.9 (active); with `COc1ccc([Si](C)(C)[C@H]2[C@H](CC(=O)N3Cc4ccccc4C[C@H]3CO)O[C@@]3(C(=O)N(C)c4ccccc43)[C@@H]2C)cc1`, -2.06 (inactive); with `C=CCC(OC(C)=O)[C@@H]1[C@@H](N(Cc2cc3ccccc3o2)C(=O)c2cccc3ccccc23)c2cc(OCCCO)ccc2N1C(=O)c1ccc2ccccc2n1` (stereo not given in full), -0.73 (inactive).

Turning to `CCOC(=O)C[C@H]1[C@H](OC(=O)c2ccccc2-c2ccccc2)[C@@H](NC(=O)C2CCCCC2)c2cc(OCCCO)ccc2N1C(=O)c1ccc2ccccc2n1`, the z-score was 0.0681 (inactive). With `O=C1C2C=CC(C(O)C3CCCCC3)N(n3cnnc3)C2C(=O)N1Cc1ccccc1` (stereo not given) the figure was -1.3 (inactive); with `C=CCOC(=O)[C@@H]1[C@H]2C(=O)O[C@H](c3ccccc3)[C@H](c3ccccc3)N2[C@H](c2ccc(OCCOC(=O)[C@H]3C[C@H]4C(=O)N[C@@H](CCCCN(C)C)C(=O)N4[C@H]3c3ccc(O)cc3)cc2)[C@@]12C(=O)Nc1ccc(I)cc12`, 0.676 (inactive).
